Reference: PubChem BioAssay
Activity calls are given as the source filed them. Unless noted, how the calls were made is not given here.

Columns and labels:
[1] = compound effects on lung adenocarcinoma cell viability – A549, calcein-AM fluorescence, 48 h, basal, profiling panel (AID 1162); conditions: higher = more signal; further: test concentration not given here
[2] = compound effects on differentiated 3T3-L1 adipocyte viability – cell-based, 3T3-L1 adipocytes, calcein-AM fluorescence, 48 h, basal, profiling panel (AID 1163); conditions: 3T3-L1 adipocytes viability, higher = more signal; further: test concentration not given here
[3] = compound effects on hepatocellular carcinoma cell viability – HepG2, calcein-AM fluorescence, 48 h, basal, profiling panel (AID 1164); conditions: higher = more signal; further: test concentration not given here
[4] = compound effects on multiple myeloma cell viability – MM1S, calcein-AM fluorescence, 48 h, basal, profiling panel (AID 1165); conditions: higher = more signal; further: test concentration not given here
[5] = calcein-AM signal in unstimulated myeloma cells – cell-based, calcein-AM fluorescence, 48 h, PK04 Diversity Set, profiling panel (AID 1166); conditions: RPMI8226 myeloma viability, higher = more signal;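 further: cells grown under basal conditions without added stimulus; test concentration not given here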
[6] = JC-1 mitochondrial signal, unstimulated HepG2 cells – cell-based, JC-1 fluorescence, 24 h, 100 nL compound, profiling panel (AID 1167); conditions: HepG2 mitochondrial potential, higher = more signal; further: test concentration not given here
[7] = JC-1 mitochondrial signal, unstimulated adipocytes – cell-based, JC-1 fluorescence, 3T3-L1 adipocytes, 24 h, 100 nL compound, profiling panel (AID 1168); conditions: JC-1 mitochondrial fluorescence, higher = more signal, called active from +8 up or from −8 down; further: test concentration not given here
[8] = JC-1 mitochondrial signal, unstimulated myeloma cells – cell-based, JC-1 fluorescence, RPMI8226, 24 h, 100 nL compound, profiling panel (AID 1169); conditions: JC-1 mitochondrial potential fluorescence, higher = more signal; further: test concentration not given here
[9] = JC-1 mitochondrial signal, unstimulated MM1S myeloma – cell-based, JC-1 fluorescence, 24 h, 100 nL compound, profiling panel (AID 1170); conditions: MM1S mitochondrial potential, higher = more signal; further: test concentration not given here
[10] = resazurin metabolic signal in A549 cells – cell-based, resazurin fluorescence, 24 h, PK04 Diversity Set, profiling panel (AID 1171); conditions: A549 viability, higher = more signal, called active from +8 up or from −8 down; further: test concentration not given here
[11] = resazurin metabolic signal in HepG2 cells – cell-based, resazurin fluorescence, 24 h, PK04 Diversity Set, profiling panel (AID 1172); conditions: HepG2 viability, higher = more signal; further: test concentration not given here
[12] = budding yeast growth changes without added modifier – OD600, strain BY4716, 24 h, basal condition, primary screen (AID 1173); conditions: S. cerevisiae BY4716 growth, OD600, 24 h; higher = more signal, called active from +8 up or from −8 down
[13] = viability profiling in MM1S myeloma cells – cell-based, resazurin fluorescence, basal, 24 h, PK04 Diversity Set, profiling panel (AID 1174); conditions: higher = more signal, called active from +8 up or from −8 down; further: test concentration not given here
[14] = molecular target: Dihydroorotate dehydrogenase (quinone), mitochondrial (Plasmodium falciparum (isolate 3D7)) (UniProt Q08210); test: inhibition of P. falciparum DHODH – biochemical, C-terminal His tag, absorbance 600 nm, primary screen (AID 1175); conditions: PfDHODH enzyme, DCIP absorbance 600 nm; higher = more signal, called active from +8 up or from −8 down;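 further: recombinant parasite enzyme with a five histidine tag at its C terminus; test concentration not given here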
[15] = inhibition of PAO1 biofilm formation – strain PAO1, LB-PBS medium, absorbance 600 nm, primary screen (AID 1176); further: test concentration not given here; conditions: P. aeruginosa PAO1 growth/biofilm, A600, 12 h; higher = more signal
[16] = growth modulation of vineyard yeast isolate – strain RM11-1a, OD600, basal, 24 h, primary screen (AID 1177);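 further: cultures grown under basal conditions with no added stressor; test concentration not given here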; conditions: S. cerevisiae RM11-1a growth, OD600, 24 h; higher = more signal, called active from +8 up or from −8 down
[17] = growth of efflux-deficient E. coli DRC39 – strain DRC39, OD650, 24 h, E. coli filamentation inducers, primary screen (AID 1178);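 further: growth measured as culture turbidity by optical density at 650 nm; test concentration not given here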; conditions: E. coli DRC39 acrAB, higher = more signal, called active from +8 up or from −8 down
[18] = growth of efflux-deficient E. coli DRC39 – strain DRC39, OD650, 48 h, E. coli filamentation inducers, primary screen (AID 1179);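 further: screen aims at cell division blockers that make cells filament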; conditions: E. coli DRC39 delta-acrAB growth, higher = more signal, called active from +8 up or from −8 down
[19] = viability profiling in RPMI8226 myeloma cells – cell-based, resazurin fluorescence, basal, 24 h, PK04 Diversity Set, profiling panel (AID 1180); conditions: higher = more signal;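 further: RPMI8826 multiple myeloma cell line at 5000 cells per well; test concentration not given here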
[20] = molecular target: E3 ubiquitin-protein ligase XIAP (Homo sapiens) (UniProt P98170); test: small molecules binding XIAP protein – biophysical, small-molecule microarray, fluorescence 635 nm, primary screen (AID 1181); conditions: higher = more signal;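 further: score merges 667 nm emission and signal to noise over triplicate slides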
Sequence of E3 ubiquitin-protein ligase XIAP (Homo sapiens) (P98170 whole entry, looked up): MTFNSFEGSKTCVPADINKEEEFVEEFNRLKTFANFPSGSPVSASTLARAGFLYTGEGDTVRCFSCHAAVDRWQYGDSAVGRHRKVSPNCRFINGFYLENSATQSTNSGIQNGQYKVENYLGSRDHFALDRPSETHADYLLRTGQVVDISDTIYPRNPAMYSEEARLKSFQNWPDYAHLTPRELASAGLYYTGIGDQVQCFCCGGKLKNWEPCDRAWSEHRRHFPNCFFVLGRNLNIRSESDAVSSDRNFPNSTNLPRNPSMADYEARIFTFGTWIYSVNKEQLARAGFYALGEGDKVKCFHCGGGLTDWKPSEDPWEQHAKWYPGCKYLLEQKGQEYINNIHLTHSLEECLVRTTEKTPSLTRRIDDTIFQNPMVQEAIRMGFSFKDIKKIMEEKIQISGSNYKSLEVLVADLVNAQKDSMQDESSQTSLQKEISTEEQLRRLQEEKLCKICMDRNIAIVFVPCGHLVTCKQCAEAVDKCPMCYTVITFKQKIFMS

Sequence of Dihydroorotate dehydrogenase (quinone), mitochondrial (Plasmodium falciparum (isolate 3D7)) (Q08210 whole entry, looked up): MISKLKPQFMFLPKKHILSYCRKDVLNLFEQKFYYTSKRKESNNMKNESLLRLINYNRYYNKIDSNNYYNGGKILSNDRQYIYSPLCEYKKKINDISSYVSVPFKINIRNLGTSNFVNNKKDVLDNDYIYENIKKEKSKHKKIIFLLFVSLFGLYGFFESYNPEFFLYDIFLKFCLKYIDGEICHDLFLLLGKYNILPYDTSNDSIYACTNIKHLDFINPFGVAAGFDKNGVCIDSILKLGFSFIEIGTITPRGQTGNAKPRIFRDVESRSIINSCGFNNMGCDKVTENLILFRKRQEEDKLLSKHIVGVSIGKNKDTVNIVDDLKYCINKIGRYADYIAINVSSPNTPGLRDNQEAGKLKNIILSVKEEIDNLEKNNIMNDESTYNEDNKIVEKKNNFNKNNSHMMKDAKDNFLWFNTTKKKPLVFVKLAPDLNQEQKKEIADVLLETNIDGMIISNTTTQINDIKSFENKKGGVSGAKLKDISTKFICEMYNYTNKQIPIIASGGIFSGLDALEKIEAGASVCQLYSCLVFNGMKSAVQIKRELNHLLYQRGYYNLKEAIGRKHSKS

Structure (SMILES)	z-score [1]	z-score [2]	z-score [3]	z-score [4]	z-score [5]	z-score [6]	z-score [7]	z-score [8]	z-score [9]	z-score [10]	z-score [11]	z-score [12]	z-score [13]	composite z-score [14]	z-score [15]	z-score [16]	z-score [17]	z-score [18]	z-score [19]	composite z-score [20]
N[C@@H](Cc1ccccc1)Cn1cc(C2(O)CCCCC2)nn1	-0.359	-0.169	0.0224	-0.991	-0.775	-0.739	-0.375 (inactive)	-0.622	-0.313	-0.279 (inactive)	-0.384	-0.125 (inactive)	-0.156 (inactive)	-0.0324 (inactive)	0.0672 (inactive)	-0.507 (inactive)	-0.0019 (inactive)	-0.607 (inactive)	-0.785	-0.0767
COCCOC(=O)N1C(=O)[C@@]2(c3cc(C#CCCO)ccc31)[C@H](c1ccccc1OCCO)N1[C@H](c3ccccc3)[C@H](c3ccccc3)OC(=O)[C@H]1[C@@H]2C(=O)N1CCc2cc(OC)c(OC)cc2C1	1.14	0.251	1.37	0.713	0.503	1.13	0.808 (inactive)	-0.361	-1.04	0.646 (inactive)	-0.321	1.39 (inactive)	0.248 (inactive)	0.725 (inactive)	1.26 (inactive)	2 (inactive)	0.0965 (inactive)	0.963 (inactive)	1.19	0.132
CC(C)C[C@@H]1NC(=O)C([C@@H](C)OCc2ccccc2)NC(=O)[C@@]23C(=O)N[C@@H](Cc4ccccc4)C2[C@H](C)[C@@]2(C)O[C@H]2C3/C=C/CC/C=C/CNC1=O (stereo not given in full)	-0.638	1.58	0.0538	-1.31	-2.32	2	0.17 (inactive)	-0.478	-0.638	-0.785 (inactive)	0.536	-1.78 (inactive)	-0.0218 (inactive)	-0.485 (inactive)	0.261 (inactive)	-0.435 (inactive)	1.64 (inactive)	0.212 (inactive)	-0.417	-0.144
O=C1C2C=CC(C(O)C(c3ccccc3)c3ccccc3)N(Nc3ccccc3)C2C(=O)N1c1ccccc1 (stereo not given)	0.758	-0.835	1.82	0.032	-0.213	-0.335	-1.64 (inactive)	-0.305	-0.401	-0.876 (inactive)	0.9	-0.659 (inactive)	-1.05 (inactive)	1.09 (inactive)	1.26 (inactive)	0.347 (inactive)	-0.615 (inactive)	-0.0085 (inactive)	-0.403	0.34
CCOC(=O)C[C@H]1[C@H](OC(=O)c2cc3ccccc3oc2=O)[C@@H](NC(=O)C2CCCCC2)c2cc(OCCCO)ccc2N1C(=O)Cc1ccc(OC)cc1	-0.266	0.535	0.391	0.254	0.0583	0.38	-0.229 (inactive)	0.0411	0.185	-0.545 (inactive)	-0.715	0.0323 (inactive)	-0.176 (inactive)	0.427 (inactive)	-0.234 (inactive)	-0.0196 (inactive)	-0.825 (inactive)	-1.1 (inactive)	-0.986	0.214
C#CCN(C/C=C/c1ccccc1)[C@H](CO[Si](C)(C)C(C)(C)C)c1ccccc1	-0.909	-0.0156	-0.676	-0.848	-2.58	-2.55	0.155 (inactive)	-0.352	0.653	0.403 (inactive)	-0.355	0.571 (inactive)	-0.668 (inactive)	-0.26 (inactive)	0.167 (inactive)	0.244 (inactive)	-1.38 (inactive)	-1.59 (inactive)	-0.764	-0.295
COCCOC(=O)N1C(=O)[C@@]2(c3cc(C#CC4(O)CCCCCC4)ccc31)[C@H](c1ccccc1OCCO)N1[C@H](c3ccccc3)[C@H](c3ccccc3)OC(=O)[C@H]1[C@@H]2C(=O)N1CCCCCCC1	-0.971	0.723	0.818	-1.45	-1.99	-0.286	0.454 (inactive)	-0.557	-1.34	-0.141 (inactive)	-0.0209	2.15 (inactive)	-0.303 (inactive)	0.0767 (inactive)	2.05 (inactive)	2.76 (inactive)	-0.225 (inactive)	0.003 (inactive)	-0.444	0.0483
CCCCC(=C=CC[C@@H](O)c1cccc(OCCO)c1)CCO	1.58	-0.634	0.98	0.859	0.0922	0.416	1.27 (inactive)	0.044	-1.09	1.06 (inactive)	0.695	-1.26 (inactive)	-0.0452 (inactive)	-0.376 (inactive)	0.424 (inactive)	0.549 (inactive)	1.14 (inactive)	0.839 (inactive)	1.37	-0.0853
Cc1ccc(F)cc1S(=O)(=O)N[C@@H]1CCN(Cc2ccc3c(c2)OCO3)C1	0.923	-0.447	0.326	0.361	-0.525	-0.184	-0.0208 (inactive)	0.302	-0.591	-0.156 (inactive)	-0.622	-4.86 (inactive)	-0.584 (inactive)	0.171 (inactive)	-0.177 (inactive)	0.34 (inactive)	-0.572 (inactive)	-2.33 (inactive)	0.224	0.13
